M1 ag: M1 muscarinic receptor agonists, primary screen, CHO-M1 cells, Fluo-4 calcium, agonist mode; B-score at 10 µM; Muscarinic acetylcholine receptor M1; AID 626, 2007; 64,000 compounds, 3% hits; Fluo-4 calcium fluorescence; hits give high values;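 active means fluorescence rise, raw or as B-score row- and column-corrected plate score, outside the 99.7% band of its plate's samples, either direction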
M1 antag: antagonists of rat M1 muscarinic receptor; Muscarinic acetylcholine receptor M1 (Rattus norvegicus), P08482; CHO-M1 cells, Fluo-4 calcium, ACh EC80 antagonist mode; hits give low values; B-score at 10 µM; 64,000 compounds, 3.4% hits;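 active means calcium fluorescence response, raw or row-and-column corrected B-score, differing from the plate sample mean either way at a set confidence level, mostly lower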
Target sequence (P08482 whole entry, looked up): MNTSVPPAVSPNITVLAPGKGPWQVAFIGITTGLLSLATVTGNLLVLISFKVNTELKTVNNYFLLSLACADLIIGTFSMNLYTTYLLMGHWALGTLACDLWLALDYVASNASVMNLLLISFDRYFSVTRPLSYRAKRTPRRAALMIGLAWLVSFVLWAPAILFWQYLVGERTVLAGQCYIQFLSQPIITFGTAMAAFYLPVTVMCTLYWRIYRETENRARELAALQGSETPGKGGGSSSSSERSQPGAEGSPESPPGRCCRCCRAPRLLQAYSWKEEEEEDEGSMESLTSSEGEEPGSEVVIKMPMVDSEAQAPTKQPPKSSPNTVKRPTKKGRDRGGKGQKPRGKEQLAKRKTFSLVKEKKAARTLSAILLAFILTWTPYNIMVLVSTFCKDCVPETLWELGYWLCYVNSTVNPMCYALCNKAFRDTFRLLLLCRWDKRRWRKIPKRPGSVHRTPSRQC
PTK2B oligo ant: antagonists of Pyk2 self-association, primary screen, Q293 cells, FERM NanoBiT luminescence, HTS | Protein-tyrosine kinase 2-beta (Homo sapiens), Q14289 | z-score (the deposit names both 25 µM and 10 µM) | hits give low values | AID 1347419, 2020 | 99,000 compounds, 0.83% hits;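 active means Z-score of -3 or lower, scaled per plate to the spread of control and sample wells; inactive means z-score above -3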;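 further: negative z-score means lost luminescence so less FERM oligomerization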
Cav32 inh: Cav3.2 calcium influx blockers – cell-based, Fluo-4 calcium fluorescence, FDSS, MLSMR library, primary screen; B-score at 10 µM; 100,000 compounds, 4% hits; Voltage-dependent T-type calcium channel subunit alpha-1H (Homo sapiens), O95180; Cav3.2-expressing cells; hits give low values;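 active means single-dose well whose peak fluorescence ratio is a statistical outlier from its plate by either plate-standardised score or position-corrected B-score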
M1 agonist conf: rat M1 muscarinic receptor agonists, confirmation, CHO-M1 cells, Fluo-4 calcium, duplicate retest; Fluo-4 calcium fluorescence, agonist mode; actives lie on both sides; fluorescence change (max-min) at 10 µM; 1,700 compounds, 19% hits; shares compounds with M1 ag;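 active means fluorescence change differs from the solvent-only DMSO control mean at a set confidence level in both duplicate runs; inconclusive means differs from solvent-only control mean in just one of two runs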;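 further: an EC20 dose of acetylcholine follows compound addition during the same imaging run; raw fluorescence intensity difference in instrument units with no normalization to controls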
M4 agonist ctr: agonist activity at rat M4 receptor, confirmation, counter-screen for M1 allosteric modulator project, cell-based, agonist mode; CHO M4/Gqi5 cells, Fluo-4 calcium fluorescence; actives lie on both sides; AID 1741, 2009; fluorescence change (max-min) at 10 µM; shares compounds with M1 ag; 1,700 compounds, 9% hits;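 active means fluorescence change differing from the plate's solvent-only control wells at 99.7% confidence in both duplicates, whether higher or lower; inconclusive means differs from solvent controls in only one of two duplicates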
An asterisk follows results filed as active; ? = inconclusive; . = no result given. In the library only some 7.1% were active in any assay of this set; here they are far more common.

SMILES	M1 ag	M1 antag	PTK2B oligo ant	Cav32 inh	M1 agonist conf	M4 agonist ctr
COc1ccccc1-c1c(C(F)(F)F)oc2cc(OC(=O)c3cccc([N+](=O)[O-])c3C)ccc2c1=O	.	.	-0.9	-1.65	.	.
CC1(C)Cc2c(C#N)c(N3CCOCC3)nc(Cc3ccccc3)c2CO1	4.22*	-0.731	-2.4	-2.87	-6.53	?
COc1ccc(OC)c(Nc2cc(C(=O)NCCCN3CCOCC3)c3ccccc3n2)c1	7.46*	-0.759	-0.25	.	-26.4*	-78.6*
O=C(Nc1ccccc1)OCc1cc(-c2ccccc2Cl)on1	.	.	0.45	.	.	.
COCCn1c(SCC(=O)Nc2cccc(C(=O)OC)c2)nc2ccccc2c1=O	-0.145	0.823	-1.27	-0.834	.	.
COc1ccc(OCC(=O)Nc2ccc(NC(=O)c3ccco3)cc2)cc1	0.382	-0.781	1.03	-0.974	.	.
CS(=O)(=O)N1CCC(C(=O)N2CCC(Cc3ccccc3)CC2)CC1	-0.463	-0.138	-1.39	0.181	.	.
CCOC(=O)C1CCN(c2nc3ccccc3nc2C(C#N)C(=O)OC(C)COC)CC1 (centres undefined)	6.21*	-0.0913	-2.95	-4.38*	?	-52.4
CCc1ccc(Cn2nnc(C(=O)NCc3ccccc3OC)c2N)cc1	2.18*	0.141	.	-7.14*	-28.9	-23.3
CC(C)(C)OC(=O)NCCCC[C@H](NC(=O)c1nc[nH]c1C(=O)NC(c1ccccc1)c1ccccc1)C(=O)OC(C)(C)C	.	.	.	-1.37	.	.
COc1ccc2c(c1)c1nc3ccccc3nc1n2CCn1c(=O)oc2ccccc21	.	.	-0.25	0.118	.	.
O=C(Nc1ccccc1N1CCN(C(=O)c2ccc(Cl)cc2)CC1)c1cc2ccccc2o1	4.58*	2.78*	-1.8	-3.11*	-20.4	?
CSc1c(SCc2ccccc2)cnn(-c2ccccc2)c1=O	.	.	-1.62	.	.	.
Cc1cc(C)c(C#N)c(N2CCN(CCOc3ccc(Cl)cc3)CC2)n1	-0.58	-1.39	-1.64	-2.24	.	.
CCN(c1ccccc1)S(=O)(=O)c1ccc(F)cc1C	15.2*	-0.0179	-0.05	-3.87	?	-56.9
O=C1c2ccccc2C(Nc2ccc(Cl)cn2)N1c1cccnc1 (centres undefined)	1.3	-0.00154	.	-0.473	.	.
CCN(CC)S(=O)(=O)c1ccc(S(=O)(=O)Nc2ccc(C(=O)N3CCCC3)cc2)cc1	2.21*	0.876	2.4	1.98	-9.53	-29.9
C=CCn1c(/N=C/c2ccc(N(C)C)cc2)nc2ccccc21	14.7*	-1.16	-0.45	-1.97	118*	114
Cc1cc(C)cc(NC2=NC3(CCCCC3)N=C(N)N2)c1	-0.0568	-0.188	1.32	-0.468	.	.
Cc1ccc(C(=O)Nc2ccc3c(c2)OCO3)cc1S(=O)(=O)N1CCCC1	-1.68	-0.0179	-0.88	-0.441	.	.
CCC1CCCCN1C(=O)Cn1c(=O)oc2ccccc21 (centres undefined)	.	.	0.23	-0.377	.	.
CCCCn1c(NC(C)=O)c(C#N)c2nc3ccccc3nc21	5.52*	0.496	-0.79	-0.0442	36.8	-6.77
CCCN(CCC)C(=O)COc1cc(=O)n(CC)c2ccccc12	-0.399	-0.989	.	0.343	.	.
CCCCOc1[nH]c2nc(-c3ccco3)n(Cc3ccco3)c(=N)c2c1C#N	14.8*	-0.0323	0.12	.	18.3	6.15
CCOC(=O)N1CCN(c2cc(NCCC(=O)O)c3c4c(onc24)-c2ccccc2C3=O)CC1	14.3*	0.7	-0.49	.	-7.36	-20.8
SMILES	M1 ag	M1 antag	PTK2B oligo ant	Cav32 inh	M1 agonist conf	M4 agonist ctr
CC(C)Cn1c2c(c(O)c(C(=O)Nc3ccc(F)cc3)c1=O)CCCC2	2.98*	-0.0509	0.86	0.00562	?	-48.8
C=C(C)Cn1c(=O)c2c(nc3n2CCN3c2cccc(Cl)c2C)n(C)c1=O	3.03*	-1.58	0.04	2.73	-11.7	-32.2
CN1CCc2c(sc3c2C(=O)NC(c2ccc(-c4cccc(Cl)c4)o2)N3)C1 (centres undefined)	14.2*	-1.12	.	.	13.6	-14.1
COC(=O)Oc1ccc(/C=N/NC(=O)CSCc2ccccc2Br)cc1OC	.	.	-0.49	-1.15	.	.
Cc1ccc(-c2cn3cccnc3n2)cc1NC(=O)c1ccc(Br)o1	-0.0537	-0.139	-0.29	0.298	.	.
CCOC(=O)C1=NN(c2ccc(C)cc2)C2(S1)SC(C(C)=O)=C(C)N2c1ccccc1 (centres undefined)	.	.	0.78	-3.37	.	.
CCn1c(=O)cc(OCC(=O)Nc2ccccc2C#N)c2ccccc21	2.23*	-1.11	.	-0.357	?	-43
C=C(C)CN1CCN(c2c(CCC#N)c(C)c(C#N)c3nc4ccccc4n23)CC1	5.7*	0.0647	1.44	.	7.39	0.765
